Laboratory results reported in PubChem BioAssay (Tox21).
Results filed as inconclusive are left out. Activity calls are given as the source filed them. Unless noted, the call rests on the fitted dose curve.

Legend:
[1] = Nuclear factor erythroid 2-related factor 2/antioxidant responsive element (Nrf2/ARE) small molecule agonists: qHTS cell viability counter screen in human keratinocytes (AID 1919968; active means well fitted curve in the direction sought with a large enough effect in the repeat runs; an effect the other way counts as inactive or inconclusive; further: nearly all actives have a fitted effect of over 55% in size)
Procedure, shortened: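 Stably transfected HaCaT (KeratinoSens), 1,500/well. Test agents in DMSO were applied for 23 h, 37 C/5% CO2. CellTiter-Fluor was incubated 1 h before the fluorescence read.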

[2] = Nuclear factor erythroid 2-related factor 2/antioxidant responsive element (Nrf2/ARE) small molecule agonists: luciferase reporter gene qHTS assay in human keratinocytes (AID 1919969); further: nearly all actives have a fitted effect of over 35% in size
[3] = molecular target: Gonadotropin-releasing hormone receptor (Homo sapiens) (UniProt P30968); test: Human gonadotropin-releasing hormone receptor (GnRHR) small molecule agonists, calcium flux assay in GnRHR-HEK293 cells (AID 1920063); further: nearly all actives have a fitted effect of over 35% in size
Sequence of Gonadotropin-releasing hormone receptor (Homo sapiens) (P30968 whole entry, looked up): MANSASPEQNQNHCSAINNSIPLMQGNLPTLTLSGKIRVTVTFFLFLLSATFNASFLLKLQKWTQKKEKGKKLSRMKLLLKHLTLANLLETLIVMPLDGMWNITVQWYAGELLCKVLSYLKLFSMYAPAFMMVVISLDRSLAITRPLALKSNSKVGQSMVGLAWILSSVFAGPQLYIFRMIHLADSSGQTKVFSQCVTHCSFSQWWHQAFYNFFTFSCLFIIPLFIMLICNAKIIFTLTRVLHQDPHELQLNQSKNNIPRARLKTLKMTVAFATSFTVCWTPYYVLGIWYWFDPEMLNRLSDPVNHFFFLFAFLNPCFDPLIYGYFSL
Procedure, shortened: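 Stable human GnRHR HEK293 line. 18 h plating, then calcium dye for 1 h at 37 C. Agonist-mode compound addition from DMSO stocks; fluorescence monitored 3 min.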

[4] = molecular target: KiSS-1 receptor (Homo sapiens) (UniProt Q969F8); test: Human kisspeptin (KISS1R) small molecule agonists, calcium flux assay in KISS1R-HEK293 cells (AID 1920064; active means well fitted curve in the direction sought with a large enough effect in the repeat runs; an effect the other way counts as inactive or inconclusive)
Sequence of KiSS-1 receptor (Homo sapiens) (Q969F8 whole entry, looked up): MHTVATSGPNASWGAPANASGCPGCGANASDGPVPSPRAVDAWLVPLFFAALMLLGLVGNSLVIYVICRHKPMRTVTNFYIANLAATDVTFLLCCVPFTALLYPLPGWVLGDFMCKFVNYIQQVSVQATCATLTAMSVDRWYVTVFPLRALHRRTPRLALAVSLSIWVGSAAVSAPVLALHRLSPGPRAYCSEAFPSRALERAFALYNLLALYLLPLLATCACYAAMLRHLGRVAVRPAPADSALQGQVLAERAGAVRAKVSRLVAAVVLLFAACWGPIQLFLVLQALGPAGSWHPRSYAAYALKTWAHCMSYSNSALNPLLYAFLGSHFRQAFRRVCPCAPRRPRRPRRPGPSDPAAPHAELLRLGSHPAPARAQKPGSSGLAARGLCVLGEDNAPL
Procedure, shortened: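 After overnight (18 h) culture at 37 C/5% CO2, human KISS1R-HEK293 cells received calcium dye for 1 h, then test compound; emission at 540 nm (excitation 480 nm) was tracked for 3 min.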

[5] = G protein-coupled receptor (GPCR) small molecule agonists, calcium flux assay: HEK293 wild type cell line counter screen (AID 1920065)
Procedure, shortened: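 Following 18 h incubation at 37 C/5% CO2, plates got calcium dye for 1 h; compounds, ATP or DMSO were then pinned in and fluorescence followed kinetically (480/540 nm).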

[6] = p53 small molecule agonists, cell-based qHTS assay with human liver microsomes (AID 1963577);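 further: p53 response element beta-lactamase reporter cells with liver microsomes plus NADPH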
Procedure, shortened: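 Steps: plate p53RE-bla cells, incubate 5 h at 37 C; add compound in DMSO; add microsomes (0.5 mg/mL final) and NADPH (0.5 mg/mL final); incubate 16 h at 37 C; add LiveBLAzer, 2 h RT; read fluorescence.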

[7] = p53 small molecule agonists, cell-based qHTS assay with rat liver microsomes (AID 1963578)
Procedure, shortened: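 Metabolic activation is supplied by rat liver microsomes with NADPH (each 0.5 mg/mL final). p53RE-bla cells incubate with compound 16 h at 37 C; reporter activity is measured by LiveBLAzer fluorescence.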

[8] = p53 small molecule agonists, cell-based qHTS assay with human liver microsomes: qHTS cell viability counter screen (AID 1963579); further: nearly all actives have a fitted effect of over 45% in size
Procedure, shortened: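 After the 460/530 nm beta-lactamase read, CellTiter-Glo was added to the same wells and luminescence measured after 30 min at room temperature, giving viability of p53RE-bla cells treated 16 h with compounds plus microsomes and NADPH.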

[9] = p53 small molecule agonists, cell-based qHTS assay: qHTS cell viability counter screen (AID 1963581); further: nearly all actives have a fitted effect of over 45% in size
Procedure, shortened: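 qHTS counter screen: 16 h compound exposure at 37 C of p53RE-bla HCT-116 cells (4,000 per well, seeded 5 h prior), cell viability by ATP luminescence.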

[10] = p53 small molecule agonists, cell-based qHTS assay (AID 1963582; active means well fitted activation curve with a large enough effect in the signal ratio in the repeat runs, not every such curve was filed as active; the % refers to the signal ratio)
Procedure, shortened: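 Measured: fluorescence from cleaved LiveBLAzer substrate. System: p53RE-bla cells, 16 h compound treatment at 37 C, 2 h substrate step at room temperature.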

[11] = molecular target: 5-hydroxytryptamine receptor 2A (Homo sapiens) (UniProt P28223); test: 5-hydroxytryptamine receptor 2A (HTR2A) small molecule antagonists, cell-based qHTS assay (AID 1963586); further: nearly all actives have a fitted effect of over 45% in size
Sequence of 5-hydroxytryptamine receptor 2A (Homo sapiens) (P28223 whole entry, looked up): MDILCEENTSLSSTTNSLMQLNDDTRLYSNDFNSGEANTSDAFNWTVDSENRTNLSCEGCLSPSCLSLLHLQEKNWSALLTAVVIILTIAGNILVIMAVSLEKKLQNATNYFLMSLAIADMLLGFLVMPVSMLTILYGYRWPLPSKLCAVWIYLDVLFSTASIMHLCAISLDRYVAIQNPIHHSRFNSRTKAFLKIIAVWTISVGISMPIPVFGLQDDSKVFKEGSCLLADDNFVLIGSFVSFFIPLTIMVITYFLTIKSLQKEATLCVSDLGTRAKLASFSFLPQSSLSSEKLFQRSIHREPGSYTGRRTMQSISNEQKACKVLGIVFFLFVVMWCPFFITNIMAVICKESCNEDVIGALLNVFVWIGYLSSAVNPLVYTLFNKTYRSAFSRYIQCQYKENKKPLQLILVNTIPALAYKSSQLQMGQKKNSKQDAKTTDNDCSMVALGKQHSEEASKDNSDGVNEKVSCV
Procedure, shortened: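 CHO cells stably expressing human HTR2A were plated for 18 h at 37 C, then loaded with calcium dye for 1 h. Compounds were preincubated 5 min at room temperature before DOI (4 nM solution) was added. Kinetic fluorescence was read for 3 min.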

[12] = molecular target: 5-hydroxytryptamine receptor 2A (Homo sapiens) (UniProt P28223); test: 5-hydroxytryptamine receptor 2A (HTR2A) small molecule agonists, cell-based qHTS assay (AID 1963587); further: nearly all actives have a fitted effect of over 30% in size
Procedure, shortened: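 Kinetic calcium-flux fluorescence (2 min, 1 sec intervals) after compound addition in agonist mode. HTR2A-CHO cells were cultured 18 h, then dye-loaded 1 h at 37 C.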

[13] = molecular target: Muscarinic acetylcholine receptor M1 (Homo sapiens) (UniProt P11229); test: Cholinergic receptor muscarinic 1 (CHRM1) small molecule antagonists, cell-based qHTS assay (AID 1963588); further: nearly all actives have a fitted effect of over 40% in size
Sequence of Muscarinic acetylcholine receptor M1 (Homo sapiens) (P11229 whole entry, looked up): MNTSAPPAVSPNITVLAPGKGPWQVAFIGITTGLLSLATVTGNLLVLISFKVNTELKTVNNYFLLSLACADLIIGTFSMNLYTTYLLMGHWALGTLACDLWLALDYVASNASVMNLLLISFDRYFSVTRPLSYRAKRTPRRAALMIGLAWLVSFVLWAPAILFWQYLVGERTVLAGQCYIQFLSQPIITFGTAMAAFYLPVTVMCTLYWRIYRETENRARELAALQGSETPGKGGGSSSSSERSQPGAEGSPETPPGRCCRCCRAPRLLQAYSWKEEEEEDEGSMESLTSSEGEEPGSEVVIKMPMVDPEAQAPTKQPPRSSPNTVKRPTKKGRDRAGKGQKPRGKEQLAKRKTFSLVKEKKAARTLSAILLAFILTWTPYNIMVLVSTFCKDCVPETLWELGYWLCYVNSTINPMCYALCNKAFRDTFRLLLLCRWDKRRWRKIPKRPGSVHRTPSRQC
Procedure, shortened: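 Compounds were tested at 15 concentrations in three independent runs. Dye-loaded CHRM1-CHO cells were exposed 5 min at room temperature before stimulation by acetylcholine added at 50nM. Intracellular calcium was read kinetically on FDSS for 3 min.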

[14] = molecular target: Muscarinic acetylcholine receptor M1 (Homo sapiens) (UniProt P11229); test: Cholinergic receptor muscarinic 1 (CHRM1) small molecule agonists, cell-based qHTS assay (AID 1963589); further: nearly all actives have a fitted effect of over 35% in size
Procedure, shortened: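 Kinetic fluorescence (1 s intervals) of calcium-sensitive dye in human M1 CHO cells after compound addition; cells pre-incubated 18 h at 37 C/5% CO2 and dye-loaded 1 h.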

[15] = cAMP Responsive Elements (CRE) small molecule agonists, cell-based qHTS assay (AID 1963590)
Procedure, shortened: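 Test agents in DMSO were incubated 3 h at 37 C/5% CO2 with CRE-bla HEK 293T cells seeded 18 h earlier; LiveBLAzer B/G FRET substrate was added and read after 2 h at room temperature.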

[16] = cAMP Responsive Elements (CRE) small molecule antagonists, cell-based qHTS assay (AID 1963591; active means well fitted inhibition curve with a large enough effect in the signal ratio in the repeat runs, not every such curve was filed as active; the % refers to the signal ratio)
Procedure, shortened: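 Reporter line CRE-bla HEK 293T in dialyzed-FBS DMEM; cells preincubated 18 h, treated 3 h with compound plus NKH477 (0.25 uM final); LiveBLAzer FRET, 2 h RT.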

[17] = molecular target: Beta-2 adrenergic receptor (Homo sapiens) (UniProt P07550); test: Adrenergic beta2 receptor (ADRB2) small molecule antagonists, cell-based qHTS assay (AID 1963592); further: series mostly up to about 92 µM; nearly all actives have a fitted effect of over 50% in size
Sequence of Beta-2 adrenergic receptor (Homo sapiens) (P07550 whole entry, looked up): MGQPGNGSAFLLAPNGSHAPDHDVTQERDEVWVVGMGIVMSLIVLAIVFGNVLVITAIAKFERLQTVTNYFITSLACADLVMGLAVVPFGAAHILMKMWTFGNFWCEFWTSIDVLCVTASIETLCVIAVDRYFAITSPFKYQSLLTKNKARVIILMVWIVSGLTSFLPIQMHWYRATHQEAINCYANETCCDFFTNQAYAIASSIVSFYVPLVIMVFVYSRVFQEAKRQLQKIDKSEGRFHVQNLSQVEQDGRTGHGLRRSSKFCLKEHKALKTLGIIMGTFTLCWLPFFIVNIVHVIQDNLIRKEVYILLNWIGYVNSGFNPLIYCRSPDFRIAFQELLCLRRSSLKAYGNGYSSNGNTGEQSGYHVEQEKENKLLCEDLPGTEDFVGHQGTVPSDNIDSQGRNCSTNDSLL
Procedure, shortened: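 Assay format: CHO-ADRB2 cells, 18-20hr seeding at 37C/5% CO2, then compound plus 1nM isoproterenol agonist mix for 0.5hr RT. Homogeneous time-resolved fluorescence cAMP detection after 1hr, expressed as 665/615 nm ratio.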

[18] = molecular target: D(2) dopamine receptor (Homo sapiens) (UniProt P14416); test: Dopamine D2 receptor (DRD2) small molecule agonists, cell-based qHTS assay (AID 1963594); further: nearly all actives have a fitted effect of over 35% in size
Sequence of D(2) dopamine receptor (Homo sapiens) (P14416 whole entry, looked up): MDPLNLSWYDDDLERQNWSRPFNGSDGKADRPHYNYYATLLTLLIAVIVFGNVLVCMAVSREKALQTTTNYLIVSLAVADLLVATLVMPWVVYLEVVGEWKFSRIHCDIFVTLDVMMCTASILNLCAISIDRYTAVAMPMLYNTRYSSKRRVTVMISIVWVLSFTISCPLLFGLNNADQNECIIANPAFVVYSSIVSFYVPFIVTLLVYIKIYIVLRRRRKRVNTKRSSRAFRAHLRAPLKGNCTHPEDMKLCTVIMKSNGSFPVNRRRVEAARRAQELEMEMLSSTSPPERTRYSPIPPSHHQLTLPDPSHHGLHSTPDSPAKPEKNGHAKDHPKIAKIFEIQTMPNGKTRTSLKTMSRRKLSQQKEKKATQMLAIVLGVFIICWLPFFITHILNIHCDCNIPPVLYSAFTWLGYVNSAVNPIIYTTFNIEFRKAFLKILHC
Procedure, shortened: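 cAMP accumulation in DRD2-HEK293 cells measured by HTRF after 1 h detection; compounds added 10 min before NKH477 (200nM […]) forskolin-analogue stimulation, 30 min at room temperature, with Ro20-1724 present at 0.1 mM final.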

[19] = molecular target: D(2) dopamine receptor (Homo sapiens) (UniProt P14416); test: Dopamine D2 receptor (DRD2) small molecule antagonists, cell-based qHTS assay (AID 1963595; active means well fitted inhibition curve with a large enough effect in the signal ratio in the repeat runs, with a control signal flat; the % refers to the signal ratio)
Procedure, shortened: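 DRD2-HEK293; 0.1 mM Ro20-1724; cpd 10 min RT; NKH477 200 nM + quinpirole 12 nM, 30 min RT; HTRF cAMP (cAMP-d2/anti-cAMP cryptate), 665/620 nm ratio after 1 h.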

[20] = molecular target: Beta-2 adrenergic receptor (Homo sapiens) (UniProt P07550); test: Adrenergic beta2 receptor (ADRB2) small molecule agonists, cell-based qHTS assay (AID 1963593);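 further: CHO cells stably overexpressing human ADRB2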
Procedure, shortened: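 CHO cells stably over-expressing ADRB2 were plated overnight at 37C, then dosed with compounds plus a stimulation mix containing 100uM IBMX and 25uM Ro-20-1724 for 0.5hr at room temperature. cAMP was measured by HTRF competition, 1hr.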
On the % scale 0 is the no-effect control and ±100 the full control effect.

CC(O)COC(C)(C)C (centres undefined)
inactive: Potency [1] | Potency [2] | Potency [3] | outcome [4] | outcome [5] | Potency [6] | Potency [7] | Potency [8] | Potency [9] | Potency [10] | Potency [11] | Potency [12] | Potency [13] | Potency [14] | Potency [15] | Potency [16] | Potency [17] | Potency [18] | Potency [19]

CCOC(CN1CCN(CC(C)C(=O)c2ccccc2)CC1)c1ccccc1 (centres undefined)
inactive: activity change, negative = cytotoxicity [1] -17.1% [at 19 µM] | activity, positive = activation [2] 6.71% [at 19 µM] | activity change [3] -0.217% [at 11.8 µM, stronger effect = higher value] | activation [4] 2.43% [at 15.8 µM] | activation [5] 1.41% [at 11.8 µM] | activation [6] -8.35% [at 13.5 µM] | activation [7] 1.1% [at 13.6 µM] | activity change, negative = cytotoxicity [8] 24.1% [at 13.5 µM] | activity change, negative = cytotoxicity [9] 9.5% [at 13.5 µM] | activation [10] -3.89% [at 13.5 µM] | activation [12] -20.7% [at 15.9 µM] | activity, negative = inhibition [13] -8.62% [at 12.6 µM] | activation [14] -0.405% [at 15.8 µM] | activation [15] -1.09% [at 19 µM] | activity change, negative = inhibition [16] 10.1% [at 18.9 µM] | activity change, negative = inhibition [17] 4.02% [at 19 µM] | Potency [20] | activation [18] -24.3% [at 19 µM] | activity change, negative = inhibition [19] 9.08% [at 18.9 µM]

CCCCCCCCCCCCCCCCCl
inactive: activity change, negative = cytotoxicity [1] -5.35% [at 19 µM] | activity, positive = activation [2] -7.33% [at 19 µM] | activity change [3] 0.762% [at 11.8 µM, stronger effect = higher value] | activation [4] 2.27% [at 15.8 µM] | activation [5] 0.033% [at 11.8 µM] | activation [6] 1.18% [at 13.5 µM] | activation [7] 0.0918% [at 13.6 µM] | activity change, negative = cytotoxicity [8] 0.42% [at 13.5 µM] | activity change, negative = cytotoxicity [9] -1.41% [at 13.5 µM] | activation [10] 0.101% [at 13.5 µM] | activity, negative = inhibition [11] 12.6% [at 12.7 µM] | activation [12] -4.65% [at 15.9 µM] | activity, negative = inhibition [13] -6.96% [at 12.6 µM] | activation [14] -0.468% [at 15.8 µM] | activation [15] -1.81% [at 19 µM] | activity change, negative = inhibition [16] -10.5% [at 18.9 µM] | activity change, negative = inhibition [17] -9.7% [at 19 µM] | Potency [20] | activation [18] -1.48% [at 19 µM] | activity change, negative = inhibition [19] 2.16% [at 18.9 µM]

CN(C)C/C=C(/c1ccc(Br)cc1)c1cccnc1
inactive: Potency [1] | Potency [2] | Potency [3] | outcome [4] | outcome [5] | Potency [6] | Potency [7] | Potency [8] | Potency [9] | Potency [10] | Potency [11] | Potency [13] | Potency [14] | Potency [16] | Potency [20]

CCCCC(CC)COC(=O)COc1ccc(Cl)cc1Cl (centres undefined)
inactive: Potency [1] | Potency [2] | Potency [3] | outcome [4] | outcome [5] | Potency [6] | Potency [7] | Potency [8] | Potency [9] | Potency [10] | Potency [11] | Potency [12] | Potency [13] | Potency [14] | Potency [17] | Potency [18] | Potency [19]

OC1(c2ccccc2)CCNCC1
inactive: Potency [1] | Potency [2] | Potency [3] | outcome [4] | outcome [5] | Potency [6] | Potency [7] | Potency [8] | Potency [9] | Potency [10] | Potency [11] | Potency [12] | Potency [13] | Potency [14] | Potency [15] | Potency [17] | Potency [20] | Potency [18] | Potency [19]
